Assay results taken from PubChem BioAssay (NCATS).
Records with an inconclusive call do not appear. Calls of active or inactive are those of the source. Unless noted, calls come from the whole dose curve; as a rule, active = well fitted curve in the direction sought with a large enough effect; inconclusive = small, poorly fitted or top-dose-only effect, or another doubt; inactive = no such curve, though single readings can be large; an effect the other way counts as inactive or inconclusive.

What was measured:
[1] = biological target: Cytochrome P450 3A4 (Homo sapiens) (UniProt P08684); experiment: qHTS Assay for Inhibitors and Substrates of Cytochrome P450 3A4 (AID 884); note: % is set by controls: 0 for no effect and ±100 for the full control effect; nearly all actives have a fitted effect of over 50% in size
Chain of Cytochrome P450 3A4 (Homo sapiens) (P08684 whole entry, looked up): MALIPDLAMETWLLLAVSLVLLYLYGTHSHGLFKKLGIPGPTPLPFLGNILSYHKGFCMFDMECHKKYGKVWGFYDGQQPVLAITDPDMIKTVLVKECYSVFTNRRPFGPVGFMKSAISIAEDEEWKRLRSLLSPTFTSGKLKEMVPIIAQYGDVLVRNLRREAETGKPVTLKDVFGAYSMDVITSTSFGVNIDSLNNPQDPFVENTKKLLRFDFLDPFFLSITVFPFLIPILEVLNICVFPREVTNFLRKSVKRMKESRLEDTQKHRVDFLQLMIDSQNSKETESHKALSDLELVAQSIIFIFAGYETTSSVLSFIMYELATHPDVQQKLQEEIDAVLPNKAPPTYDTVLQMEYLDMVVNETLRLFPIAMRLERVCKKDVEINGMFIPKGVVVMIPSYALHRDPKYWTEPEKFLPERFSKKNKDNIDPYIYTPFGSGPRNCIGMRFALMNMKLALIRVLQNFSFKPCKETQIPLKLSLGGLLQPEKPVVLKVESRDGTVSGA
Outline: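 20 nM human CYP3A4 with 25 uM Luciferin-PPXE (at KM) in 200 mM KPO4, preincubated 10 min with compound; NADPH regeneration started a 60 min RT reaction. Luciferin detected by luminescence, normalized to 57 uM ketoconazole as full inhibition.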

[2] = Confirmation and Secondary Assay for Modulators of Hemoglobin Beta Chain Splicing at IVS2 654 locus (AID 910);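 note: HeLa cells stably carrying EGFP split by mutant beta-globin IVS2-654 intron; % of control where 0% means no effect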
Outline: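 HeLa cells stably expressing EGFP interrupted by β-globin IVS2-654 intron, seeded overnight in Opti-MEM/2% FCS, then treated 2 days at 37 °C. Restored splicing read as total peak GFP intensity per well by laser scanning cytometry (488 nm excitation, 500–520 nm emission); 500 nM antisense PNA as control.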

[3] = Confirmation and Secondary Assay for Modulators of Hemoglobin Beta Chain Splicing at IVS2 705 locus (AID 930);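 note: HeLa cells stably expressing the EGFP-705 splicing reporter; GFP fluorescence per well restored by corrected splicing of the IVS2-705 intron in EGFP; % of control where 0% means no effect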
Outline: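 HeLa EGFP-705 reporter; 500 cells/well, o/n 37C 5% CO2; cpd 2 d; 488 ex/500-520 em laser scan; total peak GFP intensity/well. Ref: 500 nM […] antisense PNA.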

[4] = qHTS Assay for Lipid Storage Modulators (AID 1519; calls by dose curve); details: Drosophila S3 cells, BODIPY lipid droplet/cell ratio, laser cytometry, cells loaded with oleic acid; for activity change, negative = inhibition: at 57.5 µM (top of the series)
Outline: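 Cells seeded at 5,000 per well were treated with compounds over a concentration series and loaded with oleic acid (400 uM, as added). Lipid droplet fluorescence (488 nm excitation, 500-530 nm channel) was read by laser-scanning cytometry and normalized to 20 uM Triacsin C.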

[5] = biological target: Ubiquitin carboxyl-terminal hydrolase 1 (Homo sapiens) (UniProt O94782); experiment: Inhibitors of USP1/UAF1: Pilot qHTS (AID 504865); note: nearly all actives have a fitted effect of over 35% in size; note: potency is the fitted concentration of half-maximal effect
Chain of Ubiquitin carboxyl-terminal hydrolase 1 (Homo sapiens) (O94782 whole entry, looked up): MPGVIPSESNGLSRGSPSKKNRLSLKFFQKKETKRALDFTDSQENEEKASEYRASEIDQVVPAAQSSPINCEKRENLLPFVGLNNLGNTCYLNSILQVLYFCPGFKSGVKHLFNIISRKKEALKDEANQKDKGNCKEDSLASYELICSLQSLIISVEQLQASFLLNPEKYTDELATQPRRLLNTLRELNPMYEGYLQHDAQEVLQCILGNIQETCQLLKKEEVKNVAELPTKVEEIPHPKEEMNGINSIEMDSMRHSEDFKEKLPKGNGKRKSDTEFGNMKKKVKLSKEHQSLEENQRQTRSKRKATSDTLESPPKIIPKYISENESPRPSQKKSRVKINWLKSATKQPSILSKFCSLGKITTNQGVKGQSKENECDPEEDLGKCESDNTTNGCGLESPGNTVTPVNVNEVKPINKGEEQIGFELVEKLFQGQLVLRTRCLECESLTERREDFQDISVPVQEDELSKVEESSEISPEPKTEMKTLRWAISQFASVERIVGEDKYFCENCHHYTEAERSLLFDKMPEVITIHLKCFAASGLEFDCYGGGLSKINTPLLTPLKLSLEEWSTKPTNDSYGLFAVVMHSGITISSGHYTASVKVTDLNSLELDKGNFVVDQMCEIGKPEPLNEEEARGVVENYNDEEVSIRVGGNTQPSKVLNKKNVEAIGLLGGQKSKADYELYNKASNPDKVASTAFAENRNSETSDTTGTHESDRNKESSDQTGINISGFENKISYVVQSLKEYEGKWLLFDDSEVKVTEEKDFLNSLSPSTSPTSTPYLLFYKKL
Outline: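 Enzyme-free wells gave the negative control, while test wells held 1nM USP1/UAF1 preincubated with compound for 15 min at room temperature. Ub-Rho at 150nM final started the reaction, and fluorescence at 480/540 nm was recorded kinetically.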

[6] = biological target: Estrogen receptor (Homo sapiens) (UniProt P03372); experiment: qHTS assay for small molecule antagonists of estrogen receptor alpha signaling (AID 588513; active = well fitted curve in the direction sought with a large enough effect in the signal ratio, with a control signal flat, not every such curve was filed as active; the % refers to the signal ratio; note: % is set by controls: 0 for no effect and ±100 for the full control effect)
Chain of Estrogen receptor (Homo sapiens) (P03372 whole entry, looked up): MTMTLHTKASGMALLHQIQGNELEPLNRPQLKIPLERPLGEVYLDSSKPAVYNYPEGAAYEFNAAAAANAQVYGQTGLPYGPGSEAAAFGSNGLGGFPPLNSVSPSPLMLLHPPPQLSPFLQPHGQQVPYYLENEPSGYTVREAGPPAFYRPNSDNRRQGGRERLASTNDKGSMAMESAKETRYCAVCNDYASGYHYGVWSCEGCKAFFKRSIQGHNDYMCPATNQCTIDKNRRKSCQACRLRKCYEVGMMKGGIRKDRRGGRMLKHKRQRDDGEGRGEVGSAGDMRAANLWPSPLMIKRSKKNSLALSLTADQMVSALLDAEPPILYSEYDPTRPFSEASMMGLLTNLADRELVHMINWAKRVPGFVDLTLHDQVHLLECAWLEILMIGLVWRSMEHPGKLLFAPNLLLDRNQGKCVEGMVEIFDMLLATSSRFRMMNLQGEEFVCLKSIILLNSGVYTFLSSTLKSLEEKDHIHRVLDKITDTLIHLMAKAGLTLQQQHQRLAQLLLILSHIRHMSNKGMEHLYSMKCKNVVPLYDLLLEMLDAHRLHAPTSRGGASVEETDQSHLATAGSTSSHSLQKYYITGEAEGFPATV
Outline: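 Antagonist-mode qHTS in ER-alpha-UAS-bla HEK 293 cells: compound titration, 0.5nM estradiol for 18 h, CCF4 fluorescence, Hill-derived IC50.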

[7] = biological target: Estrogen receptor (Homo sapiens) (UniProt P03372); experiment: qHTS assay for small molecule agonists of estrogen receptor alpha signaling (AID 588514; calls by dose curve;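 note: 0% = vehicle only and 100% = reference agonist; nearly all actives have a fitted effect of over 70% in size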)
Outline: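 Cells were plated at 5000/well, incubated 4 hrs at 37 C, dosed with compound titration series, incubated 18 hrs at 37 C, loaded with CCF4 dye for 2 hrs at RT, then fluorescence was read.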

[8] = biological target: Bile acid receptor (Homo sapiens) (UniProt Q96RI1); experiment: qHTS assay for small molecule antagonists of farnesoid X receptor signaling (AID 588526; calls by dose curve; note: % is set by controls: 0 for no effect and ±100 for the full control effect)
Chain of Bile acid receptor (Homo sapiens) (Q96RI1 whole entry, looked up): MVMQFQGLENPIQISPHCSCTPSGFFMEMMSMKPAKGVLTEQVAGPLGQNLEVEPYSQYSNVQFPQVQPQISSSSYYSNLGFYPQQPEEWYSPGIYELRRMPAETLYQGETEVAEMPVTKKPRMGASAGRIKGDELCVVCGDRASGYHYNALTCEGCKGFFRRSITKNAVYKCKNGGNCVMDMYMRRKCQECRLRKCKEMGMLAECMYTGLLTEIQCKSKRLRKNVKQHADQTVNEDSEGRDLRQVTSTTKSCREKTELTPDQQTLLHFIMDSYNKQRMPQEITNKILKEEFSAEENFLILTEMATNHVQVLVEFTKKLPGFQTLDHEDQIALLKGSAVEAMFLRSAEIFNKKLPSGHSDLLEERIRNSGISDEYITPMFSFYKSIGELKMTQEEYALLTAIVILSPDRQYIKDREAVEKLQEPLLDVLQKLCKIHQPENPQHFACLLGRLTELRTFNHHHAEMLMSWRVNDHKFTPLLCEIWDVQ
Outline: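 Antagonist mode: titrated compounds tested against chenodeoxycholic acid stimulation (normalized to 50 uM CDCA and DMSO) in GeneBLAzer HEK293T cells for 16 h. Beta-lactamase read by CCF4 fluorescence; IC50 from Hill fits.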

[9] = biological target: Bile acid receptor (Homo sapiens) (UniProt Q96RI1); experiment: qHTS assay for small molecule agonists of farnesoid X receptor signaling (AID 588527; calls by dose curve;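 note: 0% = vehicle basal and 100% = reference agonist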); details: HEK293T FXR-UAS-bla, beta-lactamase ratio, 16 h; stronger effect = higher value
Outline: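 Quantitative HTS used FXR-UAS-bla HEK293T cells with 16 h compound incubation at 37 C. EC50 values came from concentration-response curves normalized to chenodeoxycholic acid.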

[10] = biological target: Glucocorticoid receptor (Homo sapiens) (UniProt P04150); experiment: qHTS assay for small molecule antagonists of glucocorticoid receptor signaling (AID 588533; active = well fitted inhibition curve with a large enough effect in the signal ratio, with a control signal flat, not every such curve was filed as active; the % refers to the signal ratio; note: % is set by controls: 0 for no effect and ±100 for the full control effect)
Outline: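 Antagonist-mode qHTS: compound titrations added to GRE-bla HeLa cells, then dexamethasone 2 nM final; 18 h, 37 C. CCF4 FRET fluorescence normalized to dexamethasone and DMSO; IC50 from Hill fit.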

[11] = biological target: Peroxisome proliferator-activated receptor delta (Homo sapiens) (UniProt Q03181); experiment: qHTS assay for small molecule agonists of peroxisome proliferator-activated receptor delta signaling (AID 588534; calls by dose curve;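 note: 0% = DMSO basal wells and 100% = positive control agonist at 10 µM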)
Chain of Peroxisome proliferator-activated receptor delta (Homo sapiens) (Q03181 whole entry, looked up): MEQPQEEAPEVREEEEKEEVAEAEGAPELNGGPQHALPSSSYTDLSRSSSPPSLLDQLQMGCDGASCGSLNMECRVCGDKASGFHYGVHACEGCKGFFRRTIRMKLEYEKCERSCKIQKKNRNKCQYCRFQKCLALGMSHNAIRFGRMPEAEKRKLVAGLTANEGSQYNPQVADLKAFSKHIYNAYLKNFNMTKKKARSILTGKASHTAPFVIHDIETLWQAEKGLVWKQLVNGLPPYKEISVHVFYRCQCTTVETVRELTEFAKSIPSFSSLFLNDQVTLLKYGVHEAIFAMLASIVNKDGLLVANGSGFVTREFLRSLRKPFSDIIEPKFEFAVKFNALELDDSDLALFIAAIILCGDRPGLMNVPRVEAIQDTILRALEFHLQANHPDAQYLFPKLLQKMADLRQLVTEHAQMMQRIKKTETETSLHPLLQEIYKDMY
Outline: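 Fluorescence from CCF4 substrate cleavage by beta-lactamase reporter, read 2 hrs at RT, measured agonist activity. Compounds were tested with 18 hrs exposure at 37 C. Concentration-response data fitted to Hill equation.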

[12] = qHTS assay for small molecule antagonists of peroxisome proliferator-activated receptor delta signaling (AID 588535); details: HEK293T PPARd-UAS-bla, beta-lactamase FRET ratio, 18 h; 460 nm channel;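 note: cells co-treated with a PPAR-delta agonist as stimulator during compound exposure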
Outline: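 Antagonist-mode beta-lactamase reporter (GeneBLAzer PPAR-delta-UAS-bla) in HEK293T cells, 2% charcoal/dextran FBS, 4000 cells/well. Compound titrations, 18 h at 37 C; CCF4 ratio read, IC50 and efficacy from Hill fits.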

[13] = biological target: Peroxisome proliferator-activated receptor gamma (Homo sapiens) (UniProt P37231); experiment: qHTS assay for small molecule agonists of peroxisome proliferator-activated receptor gamma signaling (AID 588536; active = well fitted curve in the direction sought with a large enough effect in the signal ratio, with a control signal flat, not every such curve was filed as active; the % refers to the signal ratio;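 note: 0% = DMSO basal wells and 100% = rosiglitazone at 2 µM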)
Chain of Peroxisome proliferator-activated receptor gamma (Homo sapiens) (P37231 whole entry, looked up): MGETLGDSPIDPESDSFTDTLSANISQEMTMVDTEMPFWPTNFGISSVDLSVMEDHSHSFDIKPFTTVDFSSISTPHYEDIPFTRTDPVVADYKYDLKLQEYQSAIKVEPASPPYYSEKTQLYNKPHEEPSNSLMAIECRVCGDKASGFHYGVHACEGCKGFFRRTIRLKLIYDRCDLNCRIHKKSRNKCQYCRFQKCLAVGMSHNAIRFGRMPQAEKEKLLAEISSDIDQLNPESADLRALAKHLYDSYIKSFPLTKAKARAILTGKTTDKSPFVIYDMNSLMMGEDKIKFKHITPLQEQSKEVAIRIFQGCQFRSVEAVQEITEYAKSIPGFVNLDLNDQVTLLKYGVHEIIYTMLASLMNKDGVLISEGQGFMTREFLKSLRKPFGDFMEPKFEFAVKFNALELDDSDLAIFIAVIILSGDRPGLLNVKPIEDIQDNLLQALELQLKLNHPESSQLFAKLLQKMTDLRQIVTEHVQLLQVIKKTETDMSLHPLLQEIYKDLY
Outline: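 HEK293 UAS-bla reporter line, 1% charcoal/dextran FBS; titration, 16 h, 37 C; CCF4 loading 2 h RT; fluorescence 460/530 nm. Normalized to rosiglitazone 2 uM = 100%, DMSO = 0%.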

[14] = biological target: Peroxisome proliferator-activated receptor gamma (Homo sapiens) (UniProt P37231); experiment: qHTS assay for small molecule antagonists of peroxisome proliferator-activated receptor gamma signaling (AID 588537; active = well fitted inhibition curve with a large enough effect in the signal ratio, with a control signal flat, not every such curve was filed as active; the % refers to the signal ratio;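 note: reporter cells co-stimulated with 50 nM rosiglitazone agonist during compound treatment; % of control where 0% means no effect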)
Outline: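 PPARγ-UAS-bla HEK293 cells (3000/well) in 1% charcoal/dextran-stripped FBS are treated with compound, then stimulated with 50 nM rosiglitazone for 16 h at 37 °C. Read-out is CCF4 β-lactamase fluorescence after 2 h at RT. IC50 comes from Hill fits normalised to rosiglitazone and DMSO.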

[15] = biological target: Vitamin D3 receptor (Homo sapiens) (UniProt P11473); experiment: qHTS assay for small molecule antagonists of vitamin D receptor signaling (AID 588541; calls by dose curve;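 note: receptor activated by calcitriol during compound treatment; % is set by controls: 0 for no effect and ±100 for the full control effect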)
Chain of Vitamin D3 receptor (Homo sapiens) (P11473 whole entry, looked up): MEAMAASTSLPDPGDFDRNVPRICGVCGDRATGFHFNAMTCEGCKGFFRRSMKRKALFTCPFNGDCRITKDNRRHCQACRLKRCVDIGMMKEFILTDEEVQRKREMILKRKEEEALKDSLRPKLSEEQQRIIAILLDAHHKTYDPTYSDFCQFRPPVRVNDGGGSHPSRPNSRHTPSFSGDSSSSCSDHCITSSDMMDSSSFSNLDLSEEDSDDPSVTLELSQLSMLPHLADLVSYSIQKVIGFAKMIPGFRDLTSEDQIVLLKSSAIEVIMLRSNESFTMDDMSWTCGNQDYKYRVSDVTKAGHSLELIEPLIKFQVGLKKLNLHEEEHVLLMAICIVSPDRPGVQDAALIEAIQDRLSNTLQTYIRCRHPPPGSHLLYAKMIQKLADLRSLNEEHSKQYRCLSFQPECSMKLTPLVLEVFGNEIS
Outline: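 VDR-UAS-bla HEK293T cells in 2% charcoal-stripped FBS were stimulated with 1-alpha,25-dihydroxyvitamin D3 (3 nM final) plus compound for 16 h at 37 C. The beta-lactamase CCF4 readout was normalized to 50 nM agonist and DMSO, and Hill fits gave IC50.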

[16] = biological target: Vitamin D3 receptor (Homo sapiens) (UniProt P11473); experiment: qHTS assay for small molecule agonists of vitamin D receptor signaling (AID 588543; calls by dose curve;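 note: 0% = DMSO basal and 100% = reference agonist control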)
Outline: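 Measured: β-lactamase reporter activity (CCF4, 405 nm excitation, 460/530 nm emission) in HEK293T VDR-UAS-bla cells after 16 h compound exposure at 37 °C. Normalization against 50 nM 1α,25-dihydroxyvitamin D3 and DMSO; Hill-fit EC50.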

[17] = qHTS assay for small molecule agonists of retinoid X receptor alpha signaling (AID 588544; calls by dose curve;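 for activation: 0% = DMSO basal wells and 100% = reference agonist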); details: HEK293T RXRa-UAS-bla, beta-lactamase reporter, 18 h; 530 nm emission
[18] = biological target: Retinoic acid receptor RXR-alpha (Homo sapiens) (UniProt P19793); experiment: as above
Chain of Retinoic acid receptor RXR-alpha (Homo sapiens) (P19793 whole entry, looked up): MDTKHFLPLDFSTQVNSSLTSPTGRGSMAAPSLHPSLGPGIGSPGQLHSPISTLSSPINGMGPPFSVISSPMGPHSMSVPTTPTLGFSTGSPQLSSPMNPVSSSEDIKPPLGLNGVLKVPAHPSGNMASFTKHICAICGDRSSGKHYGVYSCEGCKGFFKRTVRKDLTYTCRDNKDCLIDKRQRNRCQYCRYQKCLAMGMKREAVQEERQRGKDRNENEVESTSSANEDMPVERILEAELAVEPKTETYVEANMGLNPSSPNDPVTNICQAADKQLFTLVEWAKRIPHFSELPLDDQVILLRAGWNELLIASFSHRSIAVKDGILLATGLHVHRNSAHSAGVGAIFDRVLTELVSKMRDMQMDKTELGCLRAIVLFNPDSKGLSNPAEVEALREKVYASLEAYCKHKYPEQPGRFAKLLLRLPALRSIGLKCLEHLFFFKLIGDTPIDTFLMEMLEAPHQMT

[19] = qHTS assay for small molecule antagonists of retinoid X receptor alpha signaling (AID 588546; active = well fitted inhibition curve with a large enough effect in the signal ratio, with a control signal flat, not every such curve was filed as active; the % refers to the signal ratio); details: HEK293T RXRa-UAS-bla, beta-lactamase ratio, antagonist mode; measured here: W530 green channel, cytotoxicity proxy
Outline: (§1)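 Beta-lactamase reporter inhibition, read as CCF4 fluorescence ratio (ex 405, em 460/530 nm) after 2 h at RT. HEK293T UAS-bla cells, 2500/well, were stimulated with 9-cis-RA at 500 or 100 nM final alongside test compound for 18 h at 37 C.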

[20] = biological target: Retinoic acid receptor RXR-alpha (Homo sapiens) (UniProt P19793); experiment: as above; details: HEK293T RXRa-UAS-bla, beta-lactamase ratio, antagonist mode
Outline: as §1

[21] = qHTS assay for small molecule activators of the p53 signaling pathway (AID 651743; active = well fitted activation curve with a large enough effect in the signal ratio, not every such curve was filed as active; the % refers to the signal ratio; note: % of control where 0% means no effect); details: HCT-116 p53RE-bla, beta-lactamase FRET ratio, 16 h; activation: stronger effect = higher value
Outline: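 p53RE-bla HCT-116 cells carrying a beta-lactamase reporter under p53 response elements were exposed to compounds for 16 hours at 37 C. Reporter activity read as fluorescence after 2 hours at room temperature with LiveBLAzer B/G FRET substrate.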

[22] = qHTS assay for small molecule activators of the nuclear factor-kappa B (NF-kB) signaling pathway (AID 651749; active = well fitted activation curve with a large enough effect in the signal ratio; the % refers to the signal ratio; note: % of control where 0% means no effect); details: NF-kB-bla ME-180 cells, beta-lactamase FRET ratio, 16 h; activation: stronger effect = higher value
Outline: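 NF-kB-bla ME-180 cells carrying a beta-lactamase reporter under an NF-kB response element, 2,000 cells/well, exposed to compound for 16 hr at 37C; FRET-based beta-lactamase fluorescence read-out of pathway activation.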

[23] = qHTS assay for environmental chemicals that activate the Aryl hydrocarbon Receptor (AhR) signaling pathway (AID 651777); details: 1A2-DRE human hepatoma cells, luciferase, 24 h; activation: stronger effect = higher value; note: % of control where 0% means no effect; nearly all actives have a fitted effect of over 15% in size
Outline: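 1A2-DRE human hepatoma reporter line; 1,200 cells/well; cmpd or DMSO 24 h, 37 C/5% CO2; One-Glo 30 min RT; luciferase lum.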

[24] = biological target: Peroxisome proliferator-activated receptor alpha (Homo sapiens) (UniProt Q07869); experiment: qHTS assay for small molecule agonists of the peroxisome proliferator-activated receptor alpha (PPARalpha) signaling pathway (AID 651778); details: PathHunter PPARalpha complementation, chemiluminescence, 6 h; stronger effect = higher value; note: % of control where 0% means no effect
Outline: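 Enzyme-fragment complementation assay in which ligand-bound PPARalpha translocates and forms an active enzyme that generates chemiluminescence. Cells were plated overnight, exposed to compound for 6 hr at 37 C, and then given detection reagent for 60 min at room temperature.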

[25] = qHTS assay for small molecule agonists of the antioxidant response element (ARE) signaling pathway measured by Nrf2-dependant transcriptional activity (AID 720636; active = well fitted curve in the direction sought with a large enough effect in the repeat runs; an effect the other way counts as inactive or inconclusive;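 note: HepG2 cells with an ARE-driven luciferase reporter; % of control where 0% means no effect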)
Outline: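 Cells: ARE-luc HepG2 with Nrf2-responsive luciferase. Medium contained 1% dialyzed FBS. Compound exposure lasted 16 hr at 37 C and 5% CO2, followed by ONE-Glo luciferase detection.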

[26] = qHTS assay for small molecule agonists of the antioxidant response element (ARE) signaling pathway measured by Nrf2-dependant transcriptional activity - cell viability counter screen (AID 720653; active = well fitted curve in the direction sought with a large enough effect in the repeat runs; an effect the other way counts as inactive or inconclusive; note: % is set by controls: 0 for no effect and ±100 for the full control effect); details: ARE-bla HepG2 viability, CellTiter-Glo ATP luminescence, 16 h; stronger effect = lower value
Outline: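 ARE-bla HepG2 cells treated with compounds for 16 h at 37C; this counter screen measures viability as intracellular ATP by CellTiter-Glo luminescence after 30 min at room temperature.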

[27] = qHTS assay for cell viability of HEK293 cells (AID 743288); details: ATP luminescence (CellTiter-Glo), 18 h; max response: stronger effect = lower value; note: % is set by controls: 0 for no effect and ±100 for the full control effect; nearly all actives have a fitted effect of over 50% in size
Outline: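 Luminescent ATP quantitation served as the viability read-out. Cells (parental HEK293, 2,000/well) received compounds after at least 5 h at 37 C and were exposed for 18 h before a 30 min room-temperature reagent step.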

[28] = qHTS assay for cell viability of the p53RE-bla HCT-116 cell line (AID 743292); note: % is set by controls: 0 for no effect and ±100 for the full control effect; nearly all actives have a fitted effect of over 55% in size
Outline: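 HCT-116 p53RE-bla cells seeded 4,000/well; 5 h at 37 C; compound (DMSO) added; 16 h at 37 C; CellTiter-Glo added, 30 min RT; luminescence read.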

[29] = biological target: Nuclear receptor subfamily 1 group I member 2 (Rattus norvegicus) (UniProt Q9R1A7); experiment: qHTS assay for small molecule activators of the rat pregnane X receptor (rPXR) signaling pathway (AID 651751; call rule not given here; note: 0% is about no effect); details: rPXR reporter cells, luciferase (One-Glo), 24 h
[30] = biological target: DNA dC->dU-editing enzyme APOBEC-3G (Homo sapiens) (UniProt Q9HC16); experiment: qHTS for inhibitors of Vif-A3G interactions: Validation (AID 588379); note: 0% is about no effect
Chain of DNA dC->dU-editing enzyme APOBEC-3G (Homo sapiens) (Q9HC16 whole entry, looked up): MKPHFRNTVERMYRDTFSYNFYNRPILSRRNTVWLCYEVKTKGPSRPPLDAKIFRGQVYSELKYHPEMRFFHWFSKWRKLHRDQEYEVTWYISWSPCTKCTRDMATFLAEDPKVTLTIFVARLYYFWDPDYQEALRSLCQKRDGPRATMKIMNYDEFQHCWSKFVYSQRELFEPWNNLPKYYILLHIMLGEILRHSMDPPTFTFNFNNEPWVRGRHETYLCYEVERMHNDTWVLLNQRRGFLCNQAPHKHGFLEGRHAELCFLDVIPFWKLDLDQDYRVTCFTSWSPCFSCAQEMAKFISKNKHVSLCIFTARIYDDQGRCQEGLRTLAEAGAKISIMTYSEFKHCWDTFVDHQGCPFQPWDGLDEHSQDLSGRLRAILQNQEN
Outline: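 HeLa cells stably expressing Vif and A3G-eYFP, 700 cells/well, incubated overnight at 37 deg C, then exposed to compound overnight at 37 deg C. Inhibition of Vif-mediated degradation read as increased yellow fluorescence (Ex 488/Em 500-530) by laser-scanning cytometry.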

[31] = measured here: cell count channel max response
[32] = measured here: lipid channel max response

CNC(=O)Oc1cccc2c1OC(C)(C)O2
inactive: Potency [1] | Potency [2] | Potency [3] | activity change, negative = inhibition [4] 5.39% | Potency [5] | Potency [6] | Potency [7] | outcome [8] | activation [9] -0.605% | Potency [10] | outcome [11] | outcome [13] | Potency [14] | outcome [15] | outcome [16] | Potency [18] | max response [20] -16.4% | activation [21] 0.009% | activation [22] -0.841% | activation [23] 1.33% | max response [24] -1.3% | outcome [25] | max response [26] -5.36% | max response [27] -19.8% | Potency [28] | max response [29] 2.1%
22.8%: max response [4, 32]
28.5%: max response [12]
-10.6%: max response [19]
-5.16%: max response [17]
18%: max response [4, 31]

CC(CCC(=O)O)C1CCC2C3CC[C@H]4CC(O)CC[C@@]4(C)C3CC[C@@]12C (stereo partly specified)
inactive: activity change, negative = inhibition [4] -0.0455%
10.6%: max response [4, 32]
active: Potency [5] 79.4 µM
5.89%: max response [4, 31]

O=C1CCCC2[C@@H]3CCCN4CCC[C@@H](CN12)C34 (stereo partly specified)
4.45%: max response [4, 31]
7.09%: max response [4, 32]
inactive: Potency [1] | activity change, negative = inhibition [4] 4.15% | Potency [5] | outcome [30]
